PDI turbidity = PDI (human) enzyme inhibition; P07237; PDI insulin aggregation turbidity, A650, 90 min; inhibition, % at 10 µM; actives 0.052% (n = 350,000);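 active means mean inhibition across replicates of 30% or more, whatever share of single replicates reach that level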
Vif imaging = HIV Vif inhibition | actives 0.35% (n = 340,000) | HEK293T cells, Vif self-association by quenched fluorescence, imaging, 24 h | inhibition, % at 7.49 µM; in the data active means inhibition above about 50%, passing the limit was not always enough
PvdQ inh = P. aeruginosa PvdQ acylase inhibition. purified PvdQ acylase, fluorescence plate reader. inhibition, % at 10 µM. actives 0.063% (n = 340,000); in the data active means inhibition above about 30%, passing the limit was not always enough;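 further: 0% = vehicle neutral wells and 100% = reference inhibitor wells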
N-glyco inh = blocks N-linked glycosylation in D54 reporter cells. actives 0.23% (n = 360,000). D54 ERlucT glycosylation luciferase reporter, 24 h; percent of 100 nM tunicamycin response. reporter increase, % at 12.5 µM;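 active means mean luciferase reporter signal, scaled so untreated is 0 and the glycosylation-blocking control 100, at or above a set limit in every replicate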;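 further: luciferase carries N-glycosylation sites so blocking glycosylation raises the light; 0% = median of neutral control wells and 100% = median of 100 nM tunicamycin wells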
ERp5 inh = blocks human ERp5 reductase activity on insulin. Q15084. ERp5 insulin aggregation, absorbance 650 nm, 90 min. inhibition, % at 9.99 µM. actives 0.05% (n = 350,000). AID 651711;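 active means mean replicate inhibition above about 25%, with every replicate also reaching it, limit read from the data, passing the limit was not always enough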
Target sequence (Q15084 whole entry, looked up): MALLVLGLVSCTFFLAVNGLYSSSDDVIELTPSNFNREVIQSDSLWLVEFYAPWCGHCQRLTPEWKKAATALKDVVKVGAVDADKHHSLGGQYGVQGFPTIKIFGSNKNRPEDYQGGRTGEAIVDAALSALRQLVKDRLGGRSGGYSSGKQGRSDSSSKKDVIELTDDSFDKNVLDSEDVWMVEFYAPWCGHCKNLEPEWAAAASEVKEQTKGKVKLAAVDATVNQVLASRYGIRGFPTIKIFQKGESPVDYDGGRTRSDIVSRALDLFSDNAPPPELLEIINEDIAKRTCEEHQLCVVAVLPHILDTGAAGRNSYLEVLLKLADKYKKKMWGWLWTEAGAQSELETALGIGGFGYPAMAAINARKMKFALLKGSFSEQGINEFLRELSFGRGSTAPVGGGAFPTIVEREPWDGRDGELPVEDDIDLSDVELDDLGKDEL
Numbers without * were called inactive; ? = inconclusive; . = no result shown; + = active, no number. An excerpt weighted towards active compounds, which were near 0.56% of everything screened.

SMILES | PDI turbidity | Vif imaging | PvdQ inh | N-glyco inh | ERp5 inh
COc1cc(/C=N/NS(=O)(=O)c2ccccc2)c(OC)c(OC)c1 | 2.1 | -7.0 | -17.3 | 1.1 | 1.9
CCC(=O)N1CCN(c2cc(C)ccc2C)CC1 | 6.6 | 50.4* | 3.3 | 1.5 | .
COc1ccc(/C=N/NC(=O)c2ccc(COc3ccccc3Cl)o2)c(OC)c1C | 1.2 | -6.4 | -2.6 | 43.3* | .
CCOC(=O)Nc1ccc(NCc2ccc(F)cc2)nc1N | -0.7 | + | -9.2 | 0.8 | 8.9
Nc1c(C(=O)c2ccccc2)sc2snc(SCC(=O)c3ccccc3)c12 | ? | 4.7 | 3.3 | 9.5 | .
CC(=O)N1CCc2cc(S(=O)(=O)CCC(=O)N3CCN(c4ccccc4)CC3)ccc21 | 5.7 | -7.4 | 7.1 | -2.4 | -2.5
C[C@H]1CN([C@@H](C)CO)C(=O)Cc2cc(NS(=O)(=O)c3ccc(Cl)cc3)ccc2O[C@H]1CN(C)S(=O)(=O)c1cn(C)cn1 | . | . | . | . | 14.9
CC(C)C(c1nnnn1Cc1cccs1)N1CCN(C2CCCC2)CC1 (stereo not drawn) | -1.8 | 21.7 | -11.6 | -4.4 | .
COc1ccc(-c2ccc(C#N)c(SCC(=O)NC3CC3)n2)cc1OC | -3.4 | 78.5* | -7.3 | 0.0 | -14.3
CCOC(=O)c1sc(NC(C)=O)nc1C | -0.8 | -6.3 | 4.8 | 2.4 | -0.1
Cc1nn(C)c(Oc2cccc(Cl)c2)c1C(=O)O | 0.1 | -0.4 | -14.3 | 3.4 | .
O=C(O)C1=C[C@H](c2ccc(F)cc2)C[C@H](OCc2ccc(CO)cc2)O1 | -4.0 | 6.4 | 8.7 | -2.3 | 0.0
O=C(Cc1ccc(Cl)cc1)NC1CC1 | -0.5 | 70.8* | -1.6 | 0.7 | 4.0
O=C(CN1CCOCC1)Nc1ccc(Cl)cc1 | -3.6 | -5.0 | -0.2 | 1.2 | -6.5
N#Cc1cc([N+](=O)[O-])ccc1Oc1cccc(/C=N/NC(=O)c2cccc(Cl)c2)c1 | -1.4 | -13.9 | 63.0* | 1.1 | .
C[C@@H]1CN([C@H](C)CO)S(=O)(=O)c2ccc(C3=CCCCC3)cc2O[C@@H]1CN(C)S(C)(=O)=O | . | . | . | . | 3.8
CC(C)C(=O)N=C1SC2CS(=O)(=O)CC2N1Cc1ccccc1 (stereo not drawn) | 0.0 | 54.9* | 6.1 | -1.3 | 1.5
CCN(CC)S(=O)(=O)c1cccc(C(=O)OCC(=O)Nc2ccc3c(c2)c2ccccc2n3CC)c1 | 4.6 | 1.8 | 11.2 | 29.1* | -0.7
COC(=O)C1CCCCN1C(=O)c1cc(COc2cccc3cccnc23)on1 (stereo not drawn) | 0.8 | . | -2.5 | . | -16.4
CCOC(=O)c1c(C)[nH]c(C)c1C(=O)COC(=O)C1CC(=O)N(CCc2ccccc2)C1 (stereo not drawn) | -5.6 | 50.8* | -10.6 | 4.2 | -5.5
Cc1cc(C)n(CCNC(=O)c2cc(COc3c(F)cccc3F)on2)n1 | 1.4 | 51.5* | -0.4 | 1.0 | 1.8
CCN1C(=O)CC(c2ccccc2)N(C2CCCC2)c2nc(Nc3ccc(C(=O)NC4CCN(C)CC4)cc3OC)ncc21 (stereo not drawn) | -2.6 | -0.9 | -12.8 | 59.8* | .
O=C(C[C@H]1C=C[C@@H](NC(=O)Nc2ccccc2)[C@H](CO)O1)NCc1ccccn1 | . | . | . | . | -4.7
CCOc1cc(-c2c(C#N)c(N)nc3c2CCc2ccccc2-3)ccc1O | -3.4 | 5.1 | -12.3 | 46.1* | .
CCN(CC(=O)NC1CCS(=O)(=O)C1)c1ccc([N+](=O)[O-])cc1C#N (stereo not drawn) | -7.0 | . | 5.9 | 3.5 | 5.0
SMILES | PDI turbidity | Vif imaging | PvdQ inh | N-glyco inh | ERp5 inh
CCOC(=O)CC(=O)CSc1ncnc2c1oc1ccccc12 | -2.2 | 56.5* | 3.8 | 1.1 | .
Cc1c(CCCl)c(Cl)n2c(nc3ccccc32)c1C#N | 15.4 | 60.8* | -14.4 | -19.2 | -6.6
NC(=O)CC(NC(=O)Cc1ccc(Br)cc1)c1ccc(NC2CCCC2)c([N+](=O)[O-])c1 (stereo not drawn) | -0.5 | -8.7 | -0.4 | 37.8* | .
NS(=O)(=O)c1ccc(CCNC(=O)C2CCN(C(=O)Nc3ccccc3)CC2)cc1 | 9.4 | 55.0* | 6.9 | 0.1 | -5.9
COc1cc(-c2oc3cc(O)cc(O)c3c(=O)c2O[C@@H]2O[C@H](COC3O[C@@H](C)[C@H](O)[C@@H](O)[C@H]3O)[C@@H](O)[C@H](O)[C@H]2O)ccc1O (stereo partly drawn) | 55.6* | -0.5 | 4.3 | 0.5 | -2.0
COc1ccc2nc3sc(C(=O)NCCCN4CCc5ccccc5C4)cc3cc2c1 | -0.8 | -11.9 | -20.1 | 7.3 | -1.5
Cc1ccccc1Oc1ccc(Oc2ccccc2C)nn1 | 1.7 | -1.0 | -3.7 | -2.4 | -2.5
CC(C)C[C@@H](CN1CCC[C@@H]1CN1C(=O)C(=O)NC[C@@H]1Cc1ccccc1)N1C[C@H](Cc2ccc(O)cc2)N(CCc2ccccc2)C(=O)C1=O | 47.9* | 5.0 | -13.0 | 1.7 | 4.2
N#C/C(=C/c1ccc(-c2ccc([N+](=O)[O-])cc2)o1)C(=O)Nc1nc(-c2cccs2)cs1 | 4.3 | 18.8 | -0.5 | -1.2 | -3.3
O=C(Nc1cc(Cl)ccc1N1CCOCC1)c1ccc(Br)o1 | 4.4 | 12.2 | -11.1 | 1.2 | 4.8
CCOC(=O)Nc1ccc(C)cc1NC(=O)OCC | -6.5 | -4.2 | -13.0 | 0.3 | -5.0
CCc1nnc(NC(=O)CSc2nnnn2C)s1 | 1.7 | 0.0 | -14.9 | 0.9 | .
Cc1cc(C)n(CCN(C)C(=O)c2cc(COc3c(F)cccc3F)on2)n1 | 13.3 | . | -12.7 | -1.2 | -2.7
COc1cc(NC(=O)c2ccccc2)ccc1NC(=O)c1cc2ccccc2o1 | -4.5 | 1.3 | -14.0 | 1.6 | 4.6
CCn1nc(C)c(Br)c1-c1nc(CS(=O)(=O)c2ccsc2)no1 | -7.3 | 56.0* | . | -0.4 | 2.6
CCOC(=O)c1cc2[nH]c3ccccc3c2[n+](-c2ccc([N+](=O)[O-])cc2)c1N | -5.2 | -2.4 | -25.6 | 46.1* | .
O=C(NCc1ccccc1)c1cc(C2CCCN(S(=O)(=O)c3cccc4cccnc34)C2)on1 (stereo not drawn) | -1.6 | -6.2 | . | -3.7 | -0.9
O=[N+]([O-])c1ccc(N2CCN(Cc3ccccc3)CC2)c2c1no[n+]2[O-] | 2.3 | 113.5* | . | -9.0 | 5.3
CC1(C)CC(NC(=O)Cc2ccc(Cl)cc2)CC(C)(C)N1 | 1.3 | -0.8 | -12.0 | 1.0 | -6.1
N#CC1(NC(=O)COC(=O)c2ccccc2[N+](=O)[O-])CCCCC1 | 20.0 | 24.1 | 1.0 | 2.3 | -2.4
COc1cccc(S(=O)(=O)N[C@@H]2CC[C@@H](CC(=O)NCc3ccc(Cl)cc3)O[C@@H]2CO)c1 | . | . | . | . | -2.0
CCOc1ccc(OCc2cccc(C(=O)N3CCCC3)c2)cc1 | -1.0 | 52.7* | -22.9 | -8.8 | 1.4
CC(C)(C)NC(=O)C(c1ccc(O)cc1)N(Cc1ccc2c(c1)OCO2)C(=O)CCl (stereo not drawn) | -1.6 | 79.8* | . | 2.6 | 9.0
COc1ccc(-c2cc(C(=O)Nc3ccc(OC)c(OC)c3)no2)cc1 | -0.6 | -3.9 | -16.8 | 1.1 | 1.2
COc1cc(C(=O)NC2CCN(C)CC2)ccc1Nc1ncc2c(n1)N(C1CCCCC1)CCC(=O)N2C | -4.6 | -4.3 | 8.5 | 51.7* | -0.7
Cc1cc(NC(=O)c2cncc(Br)c2)ccc1NC(=O)c1cc2ccccc2o1 | -4.3 | 104.4* | -17.2 | -10.1 | -1.2

Screening data (PubChem BioAssay)
